Assay results taken from PubChem BioAssay AID1159580 (chemical genetic matrix, 2015).
Where “and” joins values, the source holds several entries; their conditions need not be identical. Equal values may be shown once. Among all 5,500 compounds or so, about 2,000 (36%) were called active. About 18% were inconclusive and are not listed. This is one part of the list. A number with no mark means an inactive call. No stated cut-off is given here; in the data, active means normalized growth mostly below about 0.91 (no sharp cut-off); inconclusive means no clear call, values can overlap the other calls; inactive means mostly above about 0.92.

Experiment: chemical genetic growth profiling, strain panel (AID 1159580);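 further: tested at 20 µM; growth read once vehicle control cultures reached saturation at 30 °C; 1 = growth at the plate median or of vehicle wells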
Details: S. cerevisiae deletion strains, growth OD

## COc1cc2c(cc1OC)[C@@H]1C(=O)c3ccc4c(c3O[C@@H]1CO2)C=CC(C)(C)O4
Locus YAL013W, strain DEP1, stronger effect = lower value
  normalized growth: 0.993
Locus YAL021C, strain ccr4, stronger effect = lower value
  normalized growth: 1.05
Locus YAL026C, strain drs2, stronger effect = lower value
  normalized growth: 1.02
Locus YAL030W, strain snc1, stronger effect = lower value
  normalized growth: 1.02
Locus YBL061C, strain skt5, stronger effect = lower value
  normalized growth: 1.01
Locus YBR009C, strain hhf1, stronger effect = lower value
  normalized growth: 0.938
Locus YBR021W, strain FUR4, stronger effect = lower value
  normalized growth: 0.972
Locus YBR023C, strain chs3, stronger effect = lower value
  normalized growth: 1.01
Locus YBR171W, strain sec66, stronger effect = lower value
  normalized growth: 0.993
Locus YBR229C, strain ROT2, stronger effect = lower value
  normalized growth: 0.99
Locus YBR231C, strain swc5, stronger effect = lower value
  normalized growth: 0.99
Locus YBR279W, strain paf1, stronger effect = lower value
  normalized growth: 1.01
Locus YCL011C, strain gbp2, stronger effect = lower value
  normalized growth: 0.98
Locus YCL016C, strain dcc1, stronger effect = lower value
  normalized growth: 1
Locus YCL029C, strain bik1, stronger effect = lower value
  normalized growth: 0.971
Locus YCL069W, strain vba3, stronger effect = lower value
  normalized growth: 1
Locus YCR088W, strain abp1, stronger effect = lower value
  normalized growth: 1.01
Locus YDL005C, strain med2, stronger effect = lower value
  normalized growth: 1.03
Locus YDL035C, strain GPR1, stronger effect = lower value
  normalized growth: 0.976
Locus YDL040C, strain nat1, stronger effect = lower value
  normalized growth: 1
Locus YDL074C, strain BRE1, stronger effect = lower value
  normalized growth: 0.994
Locus YDL101C, strain DUN1, stronger effect = lower value
  normalized growth: 0.976
Locus YDL134C, strain PPH21, stronger effect = lower value
  normalized growth: 0.99
Locus YDL185W, strain tfp1, stronger effect = lower value
  normalized growth: 0.97
Locus YDL192W, strain arf1, stronger effect = lower value
  normalized growth: 0.964
Locus YDR001C, strain nth1, stronger effect = lower value
  normalized growth: 1.01
Locus YDR069C, strain doa4, stronger effect = lower value
  normalized growth: 1
Locus YDR101C, strain arx1, stronger effect = lower value
  normalized growth: 0.988
Locus YDR137W, strain rgp1, stronger effect = lower value
  normalized growth: 0.88
Locus YDR150W, strain NUM1, stronger effect = lower value
  normalized growth: 0.987
Locus YDR159W, strain sac3, stronger effect = lower value
  normalized growth: 0.898
Locus YDR162C, strain NBP2, stronger effect = lower value
  normalized growth: 1.01
Locus YDR195W, strain ref2
  normalized growth: 1.1
Locus YDR297W, strain sur2, stronger effect = lower value
  normalized growth: 0.993
Locus YDR318W, strain mcm21, stronger effect = lower value
  normalized growth: 0.966
Locus YDR334W, strain swr1, stronger effect = lower value
  normalized growth: 1.02
Locus YDR335W, strain msn5, stronger effect = lower value
  normalized growth: 1.02
Locus YDR388W, stronger effect = lower value
  normalized growth: 0.974
Locus YDR392W, strain spt3, stronger effect = lower value
  normalized growth: 0.607 (active)
Locus YDR502C, strain sam2, stronger effect = lower value
  normalized growth: 0.981
Locus YEL003W, strain gim4, stronger effect = lower value
  normalized growth: 1.01
Locus YEL037C, strain rad23, stronger effect = lower value
  normalized growth: 1.03
Locus YEL061C, strain CIN8 (second series), stronger effect = lower value
  normalized growth: 1.02
Locus YEL061C, strain CIN8, stronger effect = lower value
  normalized growth: 0.995
Locus YER015W, strain faa2, stronger effect = lower value
  normalized growth: 1.01
Locus YER016W, strain bim1, stronger effect = lower value
  normalized growth: 1.01
Locus YER110C, stronger effect = lower value
  normalized growth: 0.962
Locus YER111C, strain swi4, stronger effect = lower value
  normalized growth: 1.04
Locus YER155C, strain BEM2 (second series), stronger effect = lower value
  normalized growth: 0.991
Locus YER155C, strain BEM2, stronger effect = lower value
  normalized growth: 0.988
Locus YER167W, strain BCK2, stronger effect = lower value
  normalized growth: 0.955
Locus YFR010W, strain ubp6, stronger effect = lower value
  normalized growth: 1.01
Locus YGL078C, strain dbp3, stronger effect = lower value
  normalized growth: 0.973
Locus YGL086W, strain mad1, stronger effect = lower value
  normalized growth: 0.958
Locus YGL167C, strain pmr1, stronger effect = lower value
  normalized growth: 1
Locus YGL173C, strain kem1, stronger effect = lower value
  normalized growth: 0.978
Locus YGL227W, strain vid30, stronger effect = lower value
  normalized growth: 1
Locus YGL240W, strain doc1, stronger effect = lower value
  normalized growth: 0.98
Locus YGL248W, strain PDE1, stronger effect = lower value
  normalized growth: 0.986
Locus YGL253W, strain hxk2, stronger effect = lower value
  normalized growth: 0.996
Locus YGR078C, strain PAC10, stronger effect = lower value
  normalized growth: 1.01
Locus YGR135W, strain pre9, stronger effect = lower value
  normalized growth: 0.987
Locus YGR229C, strain SMI1, stronger effect = lower value
  normalized growth: 0.983
Locus YGR252W, strain gcn5, stronger effect = lower value
  normalized growth: 0.891
Locus YHR013C, strain ard1, stronger effect = lower value
  normalized growth: 0.993
Locus YHR027C, strain rpn1, stronger effect = lower value
  normalized growth: 1
Locus YHR030C, strain SLT2, stronger effect = lower value
  normalized growth: 0.986 and 0.96
Locus YHR079C, strain IRE1 (second series), stronger effect = lower value
  normalized growth: 0.987
Locus YHR079C, strain IRE1, stronger effect = lower value
  normalized growth: 0.954
Locus YHR094C, strain hxt1, stronger effect = lower value
  normalized growth: 0.978
Locus YHR129C, strain ARP1, stronger effect = lower value
  normalized growth: 0.989
Locus YHR142W, strain chs7, stronger effect = lower value
  normalized growth: 0.996
Locus YHR200W, strain rpn10, stronger effect = lower value
  normalized growth: 0.965
Locus YIL066C, strain RNR3, stronger effect = lower value
  normalized growth: 0.964
Locus YIL073C, strain SPO22, stronger effect = lower value
  normalized growth: 0.937
Locus YIL125W, strain kgd1, stronger effect = lower value
  normalized growth: 0.979
Locus YIR030C, strain dcg1, stronger effect = lower value
  normalized growth: 0.979
Locus YJL092W, strain hpr5, stronger effect = lower value
  normalized growth: 1
Locus YJL095W, strain BCK1 (second series), stronger effect = lower value
  normalized growth: 0.988
Locus YJL095W, strain BCK1, stronger effect = lower value
  normalized growth: 0.998 and 0.956
Locus YJL115W, strain asf1, stronger effect = lower value
  normalized growth: 1.01
Locus YJL129C, strain trk1, stronger effect = lower value
  normalized growth: 0.985
Locus YJL134W, strain LCB3, stronger effect = lower value
  normalized growth: 0.975
Locus YJL154C, strain vps35, stronger effect = lower value
  normalized growth: 1.01
Locus YJL164C, strain tpk1, stronger effect = lower value
  normalized growth: 1
Locus YJL166W, strain qcr8, stronger effect = lower value
  normalized growth: 0.959
Locus YJL168C, strain set2, stronger effect = lower value
  normalized growth: 0.972
Locus YJL187C, strain SWE1 (second series), stronger effect = lower value
  normalized growth: 0.993
Locus YJR043C, strain POL32, stronger effect = lower value
  normalized growth: 0.987
Locus YJR066W, strain TOR1, stronger effect = lower value
  normalized growth: 0.915
Locus YJR075W, strain HOC1, stronger effect = lower value
  normalized growth: 0.973
